Compound activity as filed in PubChem BioAssay.
EBV LMP1 NFkB – inhibitors of Epstein-Barr LMP1-induced NF-kappaB reporter; inhibition, % at 12.5 µM; LMP1-induced NF-kappaB luciferase reporter cells, luminescence; AID 504558; 0.69% of 350,000 active; in the data active = inhibition above about 41%
TWEAK Fn14 block – TWEAK-Fn14 signaling inhibition; TWEAK-stimulated Fn14 reporter cells, luciferase luminescence, 8 h; inhibition, % at 10 µM; 2% of 360,000 active; in the data active = inhibition above about 50%
TROY NFkB inh – blocks TROY-dependent signaling in reporter cells | Q293 LMP1-TROYcd NF-kB luciferase reporter, 4 h | inhibition, % at 10 µM | 0.98% of 360,000 active;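 active = compounds whose plate-normalised and pattern-corrected inhibition of the luciferase reporter signal at the single screening dose is 50% or more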
Shn3 3UTR inh – reduces Shn3 3'UTR luciferase signal in osteoblasts | Clone20 osteoblast Shn3 3'UTR firefly luciferase, 24 h | inhibition, % at 12.5 µM | 0.52% of 360,000 active | AID 588674;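 active = mean inhibition of at least 75% with every replicate also reaching 75%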
TRPM1 prom inh – reduces MITF-dependent TRPM1 promoter luciferase signal | SK-MEL-5 TRPM1 promoter luciferase, 24 h | inhibition, % at 12.5 µM | 0.83% of 330,000 active;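 active = mean inhibition across replicates of 60% or more, whatever share of single replicates reaches that level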
Peg3 prom inh – Peg3 promoter activity inhibition; 1.7% of 360,000 active; AID 588405; HeLa PEG-Prom luciferase reporter, luminescence, overnight; inhibition, % at 20 µM;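 active = inhibition of at least 50% at 20 µM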
Each line names hits and unclear results; the compound was inactive in the other large screens. Only some compounds are listed: those with a hit (about 4.1% of all), similar ones and a draw of the others.

COCCNC(=S)N1CCC2CC1c1cc(-c3ccc4c(c3)OCO4)ccc12 (centres undefined)	none (no result: EBV LMP1 NFkB, TRPM1 prom inh)
CC(=NNC(=O)C(C)SC(C)C(=O)NN=C(C)c1cccnc1)c1cccnc1 (centres undefined)	none
CCC(C)n1ncn(-c2ccc(N3CCN(c4ccc(OCC5COC(Cn6cncn6)(c6ccc(Cl)cc6Cl)O5)cc4)CC3)cc2)c1=O (centres undefined)	EBV LMP1 NFkB 91.1
COc1ccc(N=Cc2cc(Cl)ccc2O)cc1Cl	none
Cc1cccc(NC(=O)c2cc3ccccc3oc2=O)c1	TWEAK Fn14 block 53
Cc1cc([N+](=O)[O-])ccc1-c1ccc(/C=N/NC(=O)c2ccc(Br)o2)o1	Peg3 prom inh 111
COc1cccc(C2=Cc3ccc(F)cc3C(CC(C)=O)N2c2ccc(C#CC3(O)CCCCC3)cc2)c1 (centres undefined)	TWEAK Fn14 block 65 (no result: EBV LMP1 NFkB, Shn3 3UTR inh, TRPM1 prom inh, Peg3 prom inh)
CC1(C)CC(=O)C(C2C3=C(CC(C)(C)CC3=O)Oc3c(Br)cc(Br)cc32)=C(O)C1 (centres undefined)	TWEAK Fn14 block 62
O=C(Nc1cccc(N2C(=O)C=CC2=O)c1)c1cccs1	TRPM1 prom inh 73, Peg3 prom inh 92
C=CC[N+](C)(C)C/C(Cl)=C(\Cl)c1ccccc1	EBV LMP1 NFkB 49
Cc1ccc2c(c1)c(C1=c3ccccc3=NC1=O)c(O)n2C	Shn3 3UTR inh 96
CCc1ccc(NC2=CC(=O)C(=O)c3ccccc32)cc1	TRPM1 prom inh 103.5
O=C(NC1CCCC1)C(c1ccccc1)N(Cc1ccccc1)C(=O)c1csnn1 (centres undefined)	none
O=[N+]([O-])C1C(c2ccccc2)C12c1ccccc1-c1ccccc12 (centres undefined)	TWEAK Fn14 block 57, Peg3 prom inh 53 (no result: TRPM1 prom inh)
COc1ccc(-c2c(C(F)(F)F)[nH]n3c(=O)cc(-c4ccccc4)nc23)cc1	TROY NFkB inh 51.1
CN(C)CCNC(=O)c1cccc(-c2cnc3c(NC=O)cc(-c4cccs4)cn23)c1	Peg3 prom inh 53 (no result: EBV LMP1 NFkB, TRPM1 prom inh)
O=C(Cc1ccc(-c2ccccc2)cc1)Nc1ccccn1	none
CCC(O)(c1ccc(OC)cc1)C(CN1CCOCC1)c1ccccc1 (centres undefined)	none
O=C1c2ccccc2-c2onc3ccc(Oc4ccccc4)c1c23	EBV LMP1 NFkB 53.2, TWEAK Fn14 block 55.7, Shn3 3UTR inh 90.5, TRPM1 prom inh 97.1, Peg3 prom inh 104.4
Cc1ccc2nc(N(CCCN(C)C)C(=O)c3cc(-c4cccs4)nc4ccccc34)sc2c1	Peg3 prom inh 107.3
c1ccc(-c2ccc(-c3nc(-c4ccccn4)no3)cc2)cc1	EBV LMP1 NFkB 83, TWEAK Fn14 block 106, TROY NFkB inh 89, Shn3 3UTR inh 83, Peg3 prom inh 97 (no result: TRPM1 prom inh)
CCCN1C(=O)/C(=C/c2nc3ccccc3c(=O)[nH]2)c2ccccc21	none
CCC(=O)C1CCCN(C(=O)c2ccc(OC3CCN(C(=O)CCOC)CC3)cc2)C1 (centres undefined)	TWEAK Fn14 block 88
Cc1cccc(NC(=O)NNC(=O)COc2ccc([N+](=O)[O-])cc2)c1C	none
O=C(c1ccco1)N1CCN(c2nc(C(F)(F)F)nc3c2nnn3Cc2ccccc2)CC1	TWEAK Fn14 block 54.8, TROY NFkB inh 53.2
CCOC(=O)C1=C(CSc2nc3ccccc3s2)NC(=O)NC1c1ccc(OC)cc1 (centres undefined)	Peg3 prom inh 64
Cc1ccc(N2C(=O)CC(C)(C)CC2=O)cc1Cl	none
Cc1ccc(S(=O)(=O)N2CCC(NC(=O)c3cccc(C)c3)CC2)cc1	none
Cc1ccc([N+](=O)[O-])cc1-c1ccc(/C=N/NC(=O)c2cc3c(ccc4ccccc43)o2)o1	none
C=CCC[C@H](Cc1ccc(F)cc1)C(=O)OC[C@H](Cc1c[nH]c2ccccc12)NC(=O)[C@@H](CC=C)CC(=O)NCCO	none
O=C(CCc1ccccc1)NCC1(c2ccccc2)CCCC1	none
CCc1sc(C(=O)Nc2cc(S(=O)(=O)N3CCOCC3)ccc2OC)cc1C	none
Cc1ccc(-c2nc3nc4ccccc4nc3n2Cc2ccco2)cc1	TWEAK Fn14 block 90, TROY NFkB inh 74
CCCCCCCCC1CC(C(=O)Nc2ccccc2)C(=O)O1 (centres undefined)	none
COc1ccc(N=C2SC(CC(=O)Nc3cccc(Cl)c3)C(=O)N2Cc2ccco2)cc1 (centres undefined)	TWEAK Fn14 block 53.1
CCOc1ccc(Nc2nc3ccccc3n3cnnc23)cc1	TWEAK Fn14 block 86.9
CCC(=O)N1N=C(c2cccs2)CC1c1ccc(C)cc1 (centres undefined)	none
O=S(=O)(c1ccccc1)N1CCN(c2ncnc3sc(-c4ccccc4)cc23)CC1	TWEAK Fn14 block 81.4
CC12CCC(=O)N1C(C(=O)NNC(=O)COc1ccccc1F)CS2 (centres undefined)	none
CNC(=S)N/N=C/c1c2ccccc2c(Cl)c2ccccc12	none
Cc1cccc(N2CCN(C(=O)c3ccc(S(=O)(=O)N(C)c4ccccc4)cc3)CC2)c1C	TWEAK Fn14 block 60.8
c1cncc(Cc2cc3ccccc3[nH]2)c1	none
Nc1c(C(=O)NCc2ccco2)c2nc3ccccc3nc2n1CCc1ccccc1	TWEAK Fn14 block 72, TROY NFkB inh 66
COc1ccccc1C=NN=C(NN=Cc1ccccc1OC)NN=Cc1ccccc1OC	TWEAK Fn14 block 101, TROY NFkB inh 56, TRPM1 prom inh 88
Cc1ccc(C2=NN(C(=O)CCl)C(c3ccco3)C2)o1 (centres undefined)	TWEAK Fn14 block 55, Peg3 prom inh 69
COc1ccc(N(CC(=O)NC2CCCCC2)C(=O)c2ccc(C)s2)c(OC)c1	none
CC(C)N1CCc2c(sc(NC(=O)c3ccc(S(=O)(=O)N4CCc5ccccc54)cc3)c2C(N)=O)C1	Peg3 prom inh 98
O=C(CCCN1C(=O)/C(=C\c2cccc(Br)c2)SC1=S)Nc1cccnc1	Peg3 prom inh 96
CCn1c(=O)cc(SCC(=O)NCc2ccc(C)cc2)c2ccccc21	none
O=C(NCc1cccnc1)c1ccc(-c2ccc(Cl)cc2)o1	none
O=NN(C(=O)NCc1cccnc1)C1CCCCC1	TROY NFkB inh 58 (no result: EBV LMP1 NFkB, TRPM1 prom inh)
O=C(Nc1cc(S(=O)(=O)N2CCOCC2)ccc1N1CCCCC1)c1cc(-c2ccccn2)nc2ccccc12	none
NC(=O)C1CCN(C2=C(NS(=O)(=O)c3ccccc3)C(=O)c3ccccc3C2=O)CC1	none
O=C(Nc1ccc(-n2ccc(C(F)(F)F)n2)cc1)Nc1cccc(Cl)c1	TWEAK Fn14 block 72
O=C(Nc1cc(Sc2nc3ccccc3s2)cc([N+](=O)[O-])c1)c1cccc(F)c1F	TWEAK Fn14 block 58
CCOC(=O)c1c[nH]c2nc(C)ccc2c1=O	none
O=C(CSc1nc2ccccc2s1)NCc1ccc2c(c1)OCO2	TWEAK Fn14 block 62.0
O=C1c2ccccc2C(=O)N1CCCCN(C(=O)c1ccco1)c1ccc(Cl)cc1	none
